Measured values published in ChEMBL document CHEMBL3988442, “University of Dundee, Small-Polar-MMV Screening Library” (2021).
Several values for one entry are separate records, joined by “and”; a condition that tells them apart may be missing. Identical values can stand only once. Among all 34,000 compounds or so, about 290 (0.85%) showed an effect of 50% or more. This is one part of a sample in which strong results are shown more often than they occur.

Test system: Plasmodium falciparum
Assay: Plasmodium falciparum sporozoite viability assay
Type: functional, organism-based
Design: scale not given: in the data most compounds retested in dose-response had high values

## Cc1ccsc1CNC(=O)c1ccc(N2CCNC2=O)cc1
  Percent Effect: -9.9%

## Cc1[nH]/c(=N\C(=O)c2csc(NC3CC3)n2)sc1C
10 mM as filed; unlikely as a test dose
  Percent Effect: 50.71% and 20.82% and 44.18%

## CC(NC(=O)c1cc(N2CCNC2=O)ccc1F)c1ccc(F)cc1 (stereo unspecified)
10 mM as filed; unlikely as a test dose
  Percent Effect: -9.982% and -2.184%

## Cc1ccnc(NC(=O)CSCc2cccnc2)c1
10000 µM
  Percent Effect: 65.53% and 89.16%

## Cn1ncc2c1CCCC2NCc1cnc(-c2ccccc2)nc1 (stereo unspecified)
  Percent Effect: 18.56%

## CCC(=O)N1CCC(c2ncc(C(=O)Nc3ccccc3)c(C)n2)C1 (stereo unspecified)
  Percent Effect: 8.085%

## CC(C)(C)c1cn2nc(N3CCCC3Cn3cncn3)sc2n1 (stereo unspecified)
10 mM as filed; unlikely as a test dose
  Percent Effect: -5.183% and 4.187% and 0.2303%

## Cc1ccnc(NC(=O)c2ccc(Cl)o2)c1
10000 µM
  Percent Effect: 72.69% and 57.82%

## Cc1ccc(NC(=O)CSCc2cccnc2)nc1
10000 µM
  Percent Effect: -29.55% and -38.68%

## COc1c(CNC(c2ccccc2)c2nccn2C)c(C)nn1C (stereo unspecified)
  Percent Effect: 11.35%

## CCc1n[nH]c(C2CN(Cc3nnc(C4CC4)o3)CCO2)n1 (stereo unspecified)
  Percent Effect: 4.502%

## COc1ccc(S(=O)(=O)N2CCN(C)c3ncccc3C2)cc1.O=C(O)C(F)(F)F
  Percent Effect: 6.245%

## Cc1ccc(CN2CC[C@@H]3[C@@H](CO[C@H]3CN3CCN(C)CC3)C2)s1.O=C(O)C(F)(F)F.O=C(O)C(F)(F)F.O=C(O)C(F)(F)F
  Percent Effect: 10.79%

## CC(c1ccccn1)N(C)Cc1cc2cc3c(cc2[nH]c1=O)OCO3 (stereo unspecified)
10 mM as filed; unlikely as a test dose
  Percent Effect: 18.92% and 31.37% and 23.56%

## CC(=O)N1CCC1c1nc(-c2ccc(C)s2)no1 (stereo unspecified)
  Percent Effect: -4.556%

## O=S(=O)(c1ccccc1)N1CCC[C@]2(C[C@H](OCC3CC3)CO2)C1
  Percent Effect: -0.3567%

## Cc1nc(COC[C@@]23CCC[C@@H]2CN(Cc2cnn(C)c2)C3)cs1
  Percent Effect: 2.977%

## CSc1cc2c(cc1NC(=O)NCC1CCOC1)OCCO2 (stereo unspecified)
10 mM as filed; unlikely as a test dose
  Percent Effect: 105.7% and 100.9% and 97.86%

## CNc1cc(C)nc(N2C[C@@H](C(=O)O)[C@H](C3CC3)C2)n1
10 mM as filed; unlikely as a test dose
  Percent Effect: 73.63% and 80.29% and 69.7%

## CN(C)c1ncc(-c2cccc(F)c2)c(C2CNCCO2)n1.Cl (stereo unspecified)
  Percent Effect: 2.337%

## Cc1ccnc(NC(=O)c2ccc(C)o2)c1
10000 µM
  Percent Effect: -40.27% and -55.88%

## COc1cccc(-n2nnc(C(=O)N3CCN(C(C)=O)CC3)c2C)c1
  Percent Effect: 6.024%

## CC(C(=O)NCc1ccnc(N2CCOCC2)c1)n1cccn1 (stereo unspecified)
  Percent Effect: 3.476%

## CCOC[C@@H]1CC[C@H]2[C@H](CCN2C(=O)c2cnccn2)O1
  Percent Effect: -3.07%

## Cc1ccnc(NCCNC(=O)CCNC(=O)c2ccccc2F)c1
10000 µM
  Percent Effect: 3.593% and 6.463%

## Cc1ccnc(NC(=O)CCNC(=O)c2ccccc2Cl)c1
10000 µM
  Percent Effect: 67.45% and 43.1%
